Laboratory results: PubChem BioAssay (NCATS)
Inconclusive results are not listed. Where a call stands in place of a potency, no number is given. Active and inactive are the calls of the source. The call rests on the fitted dose curve; in most records, active means well fitted cell-killing curve with a large enough effect; inconclusive means small, poorly fitted or top-dose-only effect, or effect the other way; inactive means flat fitted curve, though single readings scatter.

Assay: qHTS assay for cell viability of the p53RE-bla HCT-116 cell line (AID 743292); further: nearly all actives have a fitted effect of over 55% in size
Conditions: p53RE-bla HCT-116 viability, ATP luminescence, 16 h; series mostly up to 95 µM
Text: U.S. Tox21 Program National Center for Advancing Translational Sciences [NCATS] NIH Chemical Genomics Center [NCGC] U.S. Environmental Protection Agency [EPA] National Institutes of Environmental Health Sciences [NIEHS] National Toxicology Program [NTP] U.S. Food and Drug Administration [FDA] Tox21 Assay Overview: The CellTiter-Glo Luminescent Cell Viability Assay (Promega, Madison, WI) is a homogeneous method to determine the number of viable cells in culture based on quantitation of the ATP present, which signals the presence of metabolically active cells. This cell viability assay was used to screen environmental chemicals in the CellSensor p53RE-bla HCT-116 cell line (Invitrogen).
Tox21 Assay Protocol Summary: Cell viability after compound treatment was measured using a luciferase-coupled ATP quantitation assay (CellTiter-Glo viability assay, Promega, Madison, WI) in CellSensor p53RE-bla HCT-116 cell line (Invitrogen). Total intracellular ATP content corresponds to the number of metabolically competent cells after compound treatment. The cells were dispensed at 4,000 cells/5 uL/well in 1,536-well white/solid bottom assay plates using a Flying Reagent Dispenser (Aurora Discovery, San Diego, CA). The cells were incubated for 5 h at 37 C, followed by the addition of 23 nL of compounds dissolved in DMSO, positive controls or DMSO only using a pintool work station (Kalypsys, San Diego, CA). The assay plates were incubated for 16 h at 37 C, followed by the addition of 5 uL/well of CellTiter-Glo reagent. After 30 min incubation at room temperature, the luminescence intensity of the plates was measured using a ViewLux plate reader (PerkinElmer, Shelton, CT).
With `COC(=O)Nc1nc2ccccc2[nH]1` the Potency was “inactive”.
For `OC[P+](CO)(CO)CO`, the Potency was “inactive”.
In the case of `O=[N+]([O-])c1ccc(O)c([N+](=O)[O-])c1`, the Potency is reported as “inactive”.
With `Nc1ccccc1-c1ccccc1` the Potency was “inactive”.
In the case of `CC(Cl)CCl` (stereo not given), the Potency is reported as “inactive”.
In the case of `Cc1ccc2c(C)cccc2c1`, the Potency is reported as “inactive”.
For `ClC(Cl)(Cl)C(Cl)(Cl)Cl`, the Potency was “inactive”.
For `O=[N+]([O-])c1ccc(Cl)c(Cl)c1Cl`, the Potency was “inactive”.
With `Nn1cnnc1` the Potency was “inactive”.
For `S=c1[nH]c2ccccc2[nH]1`, the Potency was “inactive”.
In the case of `O=C(Cl)OCc1ccccc1`, the Potency is reported as “inactive”.
In the case of `ClP(Cl)(Cl)(Cl)Cl`, the Potency is reported as “inactive”.
For `CCCCOC(C)=O`, the Potency was “inactive”.
In the case of `Cc1ccc(N)cc1C`, the Potency is reported as “inactive”.
In the case of `Cc1cc(Cl)ccc1O`, the Potency is reported as “inactive”.
In the case of `Clc1ccc(C(Cl)(Cl)Cl)cc1Cl`, the Potency is reported as “inactive”.
For `C/C=C/CC#N`, the Potency was “inactive”.
For `Oc1cccc(Cl)c1Cl`, the Potency was “inactive”.
For `CCCCC#N`, the Potency was “inactive”.
In the case of `COc1cc(-c2ccc(N)c(OC)c2)ccc1N`, the Potency is reported as “inactive”.
For `CCN(CC)CCO`, the Potency was “inactive”.
For `Oc1ccc(Cl)c(Cl)c1Cl`, the Potency was “inactive”.
In the case of `[N-]=[N+]=[N-]`, the Potency is reported as “inactive”.
For `CN(C)C(=O)Nc1cccc(C(F)(F)F)c1`, the Potency was “inactive”.
In the case of `CC(C)C#N`, the Potency is reported as “inactive”.
With `CNC(=O)O/N=C/C(C)(C)S(C)=O` (stereo not given) the Potency was “inactive”.
For `CC(C)OC(=O)Cc1ccccc1`, the Potency was “inactive”.
With `COc1ccccc1N` the Potency was “inactive”.
With `ClCC(Cl)CCl` the Potency was “inactive”.
In the case of `Nc1cc(Cl)ccc1Cl`, the Potency is reported as “inactive”.
In the case of `ClCc1ccccc1`, the Potency is reported as “inactive”.
In the case of `O=[N+]([O-])c1ccc(Cl)cc1`, the Potency is reported as “inactive”.
In the case of `Brc1cccc(-c2ccccc2)c1`, the Potency is reported as “inactive”.
With `CC(C)OS(C)(=O)=O` the Potency was “inactive”.
In the case of `Nc1ccc2ccccc2c1`, the Potency is reported as “inactive”.
In the case of `CCCCCc1cc(O)cc(O)c1`, the Potency is reported as “inactive”.
With `CCCCNC(=O)n1c(NC(=O)OC)nc2ccccc21` the Potency was “inactive”.
For `CC(=O)NNc1ccccc1`, the Potency was “inactive”.
For `Nc1ccc(Cl)c(Cl)c1`, the Potency was “inactive”.
With `N#CCCC#N` the Potency was “inactive”.
